Here are results for one sequence from paper PMC7862700, “An all-to-all approach to the identification of sequence-specific readers for epigenetic DNA modifications on cytosine”.

What all share (assay): DAPPL (digital affinity profiling via proximity ligation, sequencing); 10 mM Tris-HCl pH 7.5, 50 mM NaCl, 1 mM DTT, 4% glycerol, room temperature, 30 min; GST-TFs on glutathione beads, 16-mer random dsDNA library, 0.1% formaldehyde crosslink after washing; high values mean tight binding
Holding throughout (conditions): protein: recombinant; tags: N-terminal GST; dsDNA, one strand shown

One assay deals with T1, ELK1 (Homo sapiens, UniProt P19419 1-428).
T1 sequence: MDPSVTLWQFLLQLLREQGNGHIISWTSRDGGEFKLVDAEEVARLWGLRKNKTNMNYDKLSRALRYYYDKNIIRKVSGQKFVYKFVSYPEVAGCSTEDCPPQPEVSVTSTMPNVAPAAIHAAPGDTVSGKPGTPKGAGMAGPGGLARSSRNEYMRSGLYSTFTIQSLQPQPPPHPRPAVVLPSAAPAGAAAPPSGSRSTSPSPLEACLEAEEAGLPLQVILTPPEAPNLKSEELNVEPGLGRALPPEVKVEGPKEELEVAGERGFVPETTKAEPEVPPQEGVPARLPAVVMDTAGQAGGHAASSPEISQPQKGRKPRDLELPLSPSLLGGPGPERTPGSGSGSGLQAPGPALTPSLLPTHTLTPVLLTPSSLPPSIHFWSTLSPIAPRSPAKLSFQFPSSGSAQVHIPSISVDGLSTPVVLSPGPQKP
In a few lines: (§1)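 Binding signal is each hexamer's read frequency for a factor divided by its frequency in the tag-only sample. The factors were GST-fused human transcription factors from yeast, captured on glutathione beads, DNA-barcoded and pooled with that sample. Pools were incubated with 200 nmole of a random double-stranded 16-mer DNA library in Tris/NaCl/DTT/glycerol buffer at room temperature for 30 min, then washed, crosslinked with 0.1% formaldehyde, proximity-ligated with BsaI/T4 ligase (1 h, 37 °C), PCR-amplified and sequenced on an Illumina NextSeq500.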

The target in the next assay is T2, GABPA (Homo sapiens, UniProt Q06546 1-454).
T2 sequence: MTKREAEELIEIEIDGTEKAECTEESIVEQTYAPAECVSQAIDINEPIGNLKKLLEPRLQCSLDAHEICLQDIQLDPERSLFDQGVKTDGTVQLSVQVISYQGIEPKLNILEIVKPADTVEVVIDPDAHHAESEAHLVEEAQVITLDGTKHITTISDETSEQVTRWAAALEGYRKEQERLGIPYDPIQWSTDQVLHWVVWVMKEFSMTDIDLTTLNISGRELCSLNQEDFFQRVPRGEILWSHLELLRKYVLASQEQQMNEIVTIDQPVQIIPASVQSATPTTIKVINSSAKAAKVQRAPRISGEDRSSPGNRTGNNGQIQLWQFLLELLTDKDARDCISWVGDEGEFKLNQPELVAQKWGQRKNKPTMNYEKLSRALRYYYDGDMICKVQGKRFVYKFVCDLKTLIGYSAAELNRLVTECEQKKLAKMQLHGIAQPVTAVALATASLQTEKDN
Put shortly: as §1

The target in another assay is T3, ERG (Homo sapiens, UniProt P11308 1-479).
T3 sequence: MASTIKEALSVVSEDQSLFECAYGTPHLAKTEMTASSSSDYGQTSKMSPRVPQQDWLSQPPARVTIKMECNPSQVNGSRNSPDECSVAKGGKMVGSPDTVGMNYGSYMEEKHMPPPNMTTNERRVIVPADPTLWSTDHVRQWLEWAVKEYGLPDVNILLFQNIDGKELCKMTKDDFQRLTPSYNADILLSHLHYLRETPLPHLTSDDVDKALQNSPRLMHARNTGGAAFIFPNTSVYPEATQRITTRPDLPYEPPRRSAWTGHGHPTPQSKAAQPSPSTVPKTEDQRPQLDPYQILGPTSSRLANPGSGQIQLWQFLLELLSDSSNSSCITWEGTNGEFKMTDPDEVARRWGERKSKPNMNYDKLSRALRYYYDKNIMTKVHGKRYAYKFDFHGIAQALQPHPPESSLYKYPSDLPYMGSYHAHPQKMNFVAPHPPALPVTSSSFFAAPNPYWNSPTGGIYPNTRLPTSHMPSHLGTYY
In a few lines: as §1

For the next assay, the target named is ELF1 (Homo sapiens, UniProt P32519 1-619). Put shortly: as §1
A further assay addresses T4, EHF (Homo sapiens, UniProt Q9NZC4 1-300).
T4 sequence: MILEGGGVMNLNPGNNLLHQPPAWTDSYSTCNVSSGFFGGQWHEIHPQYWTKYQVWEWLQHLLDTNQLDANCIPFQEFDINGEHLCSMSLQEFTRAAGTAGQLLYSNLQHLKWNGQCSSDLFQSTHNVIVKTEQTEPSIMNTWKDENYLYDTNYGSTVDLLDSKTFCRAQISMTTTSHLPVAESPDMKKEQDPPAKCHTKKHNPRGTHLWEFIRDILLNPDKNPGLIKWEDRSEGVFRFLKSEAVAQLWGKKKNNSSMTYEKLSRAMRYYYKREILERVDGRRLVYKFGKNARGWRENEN
Put shortly:
as §1

The target of another assay is SPIB (Homo sapiens, UniProt Q01892 1-262). Put shortly: as §1
In a further assay the target is T5, SPIC (Homo sapiens, UniProt Q8N5J4 1-248).
T5 sequence: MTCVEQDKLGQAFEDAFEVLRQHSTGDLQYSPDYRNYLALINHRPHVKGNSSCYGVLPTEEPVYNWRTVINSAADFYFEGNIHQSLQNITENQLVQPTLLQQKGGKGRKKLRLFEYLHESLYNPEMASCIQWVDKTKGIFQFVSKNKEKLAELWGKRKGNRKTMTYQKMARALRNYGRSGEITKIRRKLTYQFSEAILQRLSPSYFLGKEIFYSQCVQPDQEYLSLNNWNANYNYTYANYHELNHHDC
Put shortly:
as §1

In the next assay the target is ELF4 (Homo sapiens, UniProt Q99607 1-663). In a few lines:
as §1

The target in a further assay is T6, ELK4 (Homo sapiens, UniProt P28324-2 1-405).
T6 sequence: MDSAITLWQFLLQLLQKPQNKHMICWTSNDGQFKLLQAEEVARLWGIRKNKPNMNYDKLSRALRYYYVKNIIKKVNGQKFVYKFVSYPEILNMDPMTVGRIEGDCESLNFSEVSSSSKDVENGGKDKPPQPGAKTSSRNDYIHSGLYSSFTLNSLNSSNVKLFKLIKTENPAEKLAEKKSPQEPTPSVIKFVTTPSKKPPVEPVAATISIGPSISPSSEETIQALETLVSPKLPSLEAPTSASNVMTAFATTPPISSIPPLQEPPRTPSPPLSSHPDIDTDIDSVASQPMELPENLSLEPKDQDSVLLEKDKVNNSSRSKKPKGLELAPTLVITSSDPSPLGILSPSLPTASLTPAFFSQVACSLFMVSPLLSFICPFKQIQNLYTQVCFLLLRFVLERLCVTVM
Put shortly: as §1

A further assay deals with T7, ELF3 (Homo sapiens, UniProt P78545 1-371).
T7 sequence: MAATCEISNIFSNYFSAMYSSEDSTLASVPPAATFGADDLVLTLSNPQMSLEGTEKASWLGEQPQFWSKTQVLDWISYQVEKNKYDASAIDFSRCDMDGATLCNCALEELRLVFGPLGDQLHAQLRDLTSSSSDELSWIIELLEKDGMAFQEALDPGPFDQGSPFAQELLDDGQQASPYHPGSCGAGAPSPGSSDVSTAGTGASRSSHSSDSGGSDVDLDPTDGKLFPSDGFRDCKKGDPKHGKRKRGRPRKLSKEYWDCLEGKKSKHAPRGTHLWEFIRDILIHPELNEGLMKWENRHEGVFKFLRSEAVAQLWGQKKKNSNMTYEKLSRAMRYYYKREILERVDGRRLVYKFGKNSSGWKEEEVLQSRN
Put shortly:
as §1

For the next assay, the target named is ETV1 (Homo sapiens, UniProt P50549 1-477). In a few lines:
as §1

Another assay concerns the target T8, ERF (Homo sapiens, UniProt P50548 1-548).
T8 sequence: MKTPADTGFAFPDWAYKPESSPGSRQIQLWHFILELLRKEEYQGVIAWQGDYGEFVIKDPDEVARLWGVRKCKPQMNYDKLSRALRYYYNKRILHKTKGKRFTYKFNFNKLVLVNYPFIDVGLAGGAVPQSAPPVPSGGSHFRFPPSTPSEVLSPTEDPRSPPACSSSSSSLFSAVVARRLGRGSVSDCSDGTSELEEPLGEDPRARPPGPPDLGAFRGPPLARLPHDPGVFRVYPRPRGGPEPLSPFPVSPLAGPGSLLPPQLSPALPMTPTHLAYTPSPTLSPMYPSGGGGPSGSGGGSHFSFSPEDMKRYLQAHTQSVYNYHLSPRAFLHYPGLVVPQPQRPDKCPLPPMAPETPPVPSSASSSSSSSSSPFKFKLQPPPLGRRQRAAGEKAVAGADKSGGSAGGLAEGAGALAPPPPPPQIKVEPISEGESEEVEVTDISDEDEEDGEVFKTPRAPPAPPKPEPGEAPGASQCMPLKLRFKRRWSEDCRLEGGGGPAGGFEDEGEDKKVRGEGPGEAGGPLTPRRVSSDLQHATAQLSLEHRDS
In a few lines:
as §1

The target of another assay is T9, ETV3L (Homo sapiens, UniProt Q6ZN32 1-361).
T9 sequence: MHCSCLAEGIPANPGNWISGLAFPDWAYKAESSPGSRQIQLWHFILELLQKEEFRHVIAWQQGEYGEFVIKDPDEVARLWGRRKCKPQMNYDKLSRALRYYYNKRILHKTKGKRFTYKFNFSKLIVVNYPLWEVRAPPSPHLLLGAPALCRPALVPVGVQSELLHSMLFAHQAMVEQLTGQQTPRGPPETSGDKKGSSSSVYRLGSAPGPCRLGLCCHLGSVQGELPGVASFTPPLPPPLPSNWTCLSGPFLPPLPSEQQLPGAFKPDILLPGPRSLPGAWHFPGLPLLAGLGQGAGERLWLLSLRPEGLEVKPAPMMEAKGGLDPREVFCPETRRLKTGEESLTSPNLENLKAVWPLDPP
In a few lines:
as §1

Another assay addresses T10, ETS2 (Homo sapiens, UniProt P15036 1-469).
T10 sequence: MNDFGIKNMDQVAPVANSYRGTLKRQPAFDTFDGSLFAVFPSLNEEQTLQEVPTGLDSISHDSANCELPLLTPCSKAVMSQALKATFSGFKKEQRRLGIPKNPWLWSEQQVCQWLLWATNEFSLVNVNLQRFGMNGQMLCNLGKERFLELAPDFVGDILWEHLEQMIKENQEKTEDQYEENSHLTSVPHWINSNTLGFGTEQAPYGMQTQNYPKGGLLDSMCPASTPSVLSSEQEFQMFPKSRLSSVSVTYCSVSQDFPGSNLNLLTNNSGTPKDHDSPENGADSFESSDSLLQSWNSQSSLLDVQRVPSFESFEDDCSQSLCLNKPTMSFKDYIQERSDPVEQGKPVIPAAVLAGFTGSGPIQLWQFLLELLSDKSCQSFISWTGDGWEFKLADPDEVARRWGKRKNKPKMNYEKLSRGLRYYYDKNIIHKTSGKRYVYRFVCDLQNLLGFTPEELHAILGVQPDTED
Put shortly:
as §1

The target in the next assay is T11, SPDEF (Homo sapiens, UniProt O95238 1-335).
T11 sequence: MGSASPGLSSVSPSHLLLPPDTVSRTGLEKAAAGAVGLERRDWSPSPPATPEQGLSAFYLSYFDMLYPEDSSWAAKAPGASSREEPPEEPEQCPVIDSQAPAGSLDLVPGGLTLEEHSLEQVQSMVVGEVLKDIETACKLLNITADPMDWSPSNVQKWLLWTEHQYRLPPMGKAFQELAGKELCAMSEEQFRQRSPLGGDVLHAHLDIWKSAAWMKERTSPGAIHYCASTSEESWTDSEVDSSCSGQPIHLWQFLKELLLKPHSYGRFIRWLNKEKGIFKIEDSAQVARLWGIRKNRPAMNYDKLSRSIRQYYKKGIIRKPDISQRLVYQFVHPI
Put shortly:
as §1

The target of another assay is T12, ETV7 (Homo sapiens, UniProt Q9Y603 1-341).
T12 sequence: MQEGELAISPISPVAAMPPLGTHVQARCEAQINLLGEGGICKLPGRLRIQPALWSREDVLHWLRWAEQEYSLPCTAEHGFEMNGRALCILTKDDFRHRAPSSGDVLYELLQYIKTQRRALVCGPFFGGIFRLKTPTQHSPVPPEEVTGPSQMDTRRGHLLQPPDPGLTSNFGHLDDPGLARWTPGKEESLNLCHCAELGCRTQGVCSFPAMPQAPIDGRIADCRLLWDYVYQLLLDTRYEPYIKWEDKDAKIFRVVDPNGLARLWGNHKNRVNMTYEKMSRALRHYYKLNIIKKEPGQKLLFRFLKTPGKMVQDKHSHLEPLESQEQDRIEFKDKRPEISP
In a few lines: as §1

The target in the next assay is T13, ETV3 (Homo sapiens, UniProt P41162-2 1-143).
T13 sequence: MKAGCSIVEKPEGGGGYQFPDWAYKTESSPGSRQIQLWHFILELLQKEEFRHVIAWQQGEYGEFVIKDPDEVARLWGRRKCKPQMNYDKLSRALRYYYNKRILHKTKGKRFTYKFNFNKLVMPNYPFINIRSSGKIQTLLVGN
Put shortly: as §1

The target in a further assay is ETV6 (Homo sapiens, UniProt P41212 1-452). In a few lines:
as §1

Chain of SPIB (Q01892 whole entry): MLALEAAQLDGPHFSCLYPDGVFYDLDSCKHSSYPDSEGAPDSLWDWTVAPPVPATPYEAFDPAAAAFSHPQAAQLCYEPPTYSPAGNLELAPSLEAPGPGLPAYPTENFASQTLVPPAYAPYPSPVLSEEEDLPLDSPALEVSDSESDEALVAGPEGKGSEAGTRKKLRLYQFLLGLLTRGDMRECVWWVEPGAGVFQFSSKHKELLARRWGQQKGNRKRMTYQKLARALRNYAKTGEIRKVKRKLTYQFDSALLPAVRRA
Chain of ETV1 (P50549 whole entry): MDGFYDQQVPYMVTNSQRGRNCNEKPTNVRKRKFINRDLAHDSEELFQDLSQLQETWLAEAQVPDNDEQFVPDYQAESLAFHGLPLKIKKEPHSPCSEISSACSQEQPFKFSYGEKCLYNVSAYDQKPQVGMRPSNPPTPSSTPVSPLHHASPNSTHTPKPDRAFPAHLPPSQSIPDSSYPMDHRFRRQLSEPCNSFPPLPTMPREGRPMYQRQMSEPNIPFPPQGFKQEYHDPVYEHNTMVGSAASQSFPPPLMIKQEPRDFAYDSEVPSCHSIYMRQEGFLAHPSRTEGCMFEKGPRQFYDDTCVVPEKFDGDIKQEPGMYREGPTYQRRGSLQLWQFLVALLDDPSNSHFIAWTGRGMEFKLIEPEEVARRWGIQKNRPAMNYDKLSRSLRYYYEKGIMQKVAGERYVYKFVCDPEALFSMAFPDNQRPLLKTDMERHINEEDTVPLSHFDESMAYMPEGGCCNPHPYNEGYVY
Chain of ELF4 (Q99607 whole entry): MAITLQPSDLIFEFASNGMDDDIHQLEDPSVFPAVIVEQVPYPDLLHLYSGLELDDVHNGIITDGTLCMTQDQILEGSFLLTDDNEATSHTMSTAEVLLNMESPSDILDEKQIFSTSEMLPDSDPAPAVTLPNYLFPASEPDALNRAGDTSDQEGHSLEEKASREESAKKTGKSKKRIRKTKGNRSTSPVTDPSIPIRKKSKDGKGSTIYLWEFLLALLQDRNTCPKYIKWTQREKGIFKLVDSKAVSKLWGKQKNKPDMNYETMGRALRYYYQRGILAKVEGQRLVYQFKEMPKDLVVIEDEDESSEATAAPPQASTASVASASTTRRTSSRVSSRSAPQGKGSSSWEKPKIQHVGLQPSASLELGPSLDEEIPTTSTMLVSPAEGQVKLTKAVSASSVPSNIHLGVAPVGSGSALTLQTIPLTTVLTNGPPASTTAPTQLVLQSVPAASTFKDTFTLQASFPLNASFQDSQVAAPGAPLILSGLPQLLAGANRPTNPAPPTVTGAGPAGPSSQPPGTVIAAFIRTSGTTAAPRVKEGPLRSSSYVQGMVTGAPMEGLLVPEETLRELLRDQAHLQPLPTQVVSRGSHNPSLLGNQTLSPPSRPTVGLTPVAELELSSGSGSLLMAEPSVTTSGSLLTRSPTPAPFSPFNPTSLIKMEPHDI
Chain of ETV6 (P41212 whole entry): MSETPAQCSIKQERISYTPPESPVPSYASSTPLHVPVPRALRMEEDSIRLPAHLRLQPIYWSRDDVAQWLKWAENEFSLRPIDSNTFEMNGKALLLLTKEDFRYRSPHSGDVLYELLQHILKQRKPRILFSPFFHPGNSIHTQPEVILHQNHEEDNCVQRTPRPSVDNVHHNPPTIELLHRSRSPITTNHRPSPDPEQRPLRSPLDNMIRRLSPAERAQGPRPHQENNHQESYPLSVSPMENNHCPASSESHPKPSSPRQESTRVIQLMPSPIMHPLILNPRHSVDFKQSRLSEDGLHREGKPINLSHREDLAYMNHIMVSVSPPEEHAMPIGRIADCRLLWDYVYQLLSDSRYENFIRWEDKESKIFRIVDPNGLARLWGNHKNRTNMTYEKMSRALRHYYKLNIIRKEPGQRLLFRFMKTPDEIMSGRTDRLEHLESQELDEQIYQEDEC
Chain of ELF1 (P32519 whole entry): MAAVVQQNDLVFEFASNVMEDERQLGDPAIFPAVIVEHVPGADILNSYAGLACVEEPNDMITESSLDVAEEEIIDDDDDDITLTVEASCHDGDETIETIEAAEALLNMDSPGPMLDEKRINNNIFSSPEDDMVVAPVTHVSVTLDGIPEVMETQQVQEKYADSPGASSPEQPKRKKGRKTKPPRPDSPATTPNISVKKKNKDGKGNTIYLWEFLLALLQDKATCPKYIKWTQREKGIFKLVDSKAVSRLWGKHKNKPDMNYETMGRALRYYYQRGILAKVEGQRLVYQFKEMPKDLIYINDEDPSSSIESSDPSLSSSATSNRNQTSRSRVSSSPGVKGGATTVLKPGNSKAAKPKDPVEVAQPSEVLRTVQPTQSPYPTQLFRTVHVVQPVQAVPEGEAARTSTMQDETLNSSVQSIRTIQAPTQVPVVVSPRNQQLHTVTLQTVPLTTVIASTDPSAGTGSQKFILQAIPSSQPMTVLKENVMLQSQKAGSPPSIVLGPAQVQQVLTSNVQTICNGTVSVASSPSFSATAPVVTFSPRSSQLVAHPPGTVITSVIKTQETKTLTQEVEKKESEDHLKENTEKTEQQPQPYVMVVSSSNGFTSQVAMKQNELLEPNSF

As for ACAGCC, the binding signal was 1.1 fold enrichment (6-mer frequency, TF over GST control) with ELK1; 1.07 fold enrichment (6-mer frequency, TF over GST control) in the assay with GABPA; 1.02 fold enrichment (6-mer frequency, TF over GST control) with ERG; 1.11 fold enrichment (6-mer frequency, TF over GST control) with ELF1; 1.11 fold enrichment (6-mer frequency, TF over GST control) with EHF; 1.03 fold enrichment (6-mer frequency, TF over GST control) in the assay with SPIB. Moreover, the binding signal was 1.08 fold enrichment (6-mer frequency, TF over GST control) with SPIC; 1.11 fold enrichment (6-mer frequency, TF over GST control) in the assay with ELF4; 1.04 fold enrichment (6-mer frequency, TF over GST control) with ELK4; 1.24 fold enrichment (6-mer frequency, TF over GST control) with ELF3; 1.06 fold enrichment (6-mer frequency, TF over GST control) with ETV1; 1.18 fold enrichment (6-mer frequency, TF over GST control) with ERF. Moreover, the binding signal was 1.04 fold enrichment (6-mer frequency, TF over GST control) with ETV3L; 1.03 fold enrichment (6-mer frequency, TF over GST control) with ETS2; 1.02 fold enrichment (6-mer frequency, TF over GST control) in the assay with SPDEF; 1.15 fold enrichment (6-mer frequency, TF over GST control) with ETV7; 1.04 fold enrichment (6-mer frequency, TF over GST control) with ETV3; 1.03 fold enrichment (6-mer frequency, TF over GST control) in the assay with ETV6.
